In the supplement of paper PMC3334620:
In all, about 33,000 sequences were measured (“E-score (-0.5 to 0.5)”: median about -0.043, highest 2% from about 0.37 on). This excerpt belongs to a sample that is enriched for the highest values.

biological target: T1, Upc2 (UniProt Q12151); test: PBM E-score (8-mer binding enrichment) (E-score (-0.5 to 0.5)); higher = stronger / more preferred TF binding; conditions: protein concentration: 200 nM; construct: GST-full length
T1 sequence: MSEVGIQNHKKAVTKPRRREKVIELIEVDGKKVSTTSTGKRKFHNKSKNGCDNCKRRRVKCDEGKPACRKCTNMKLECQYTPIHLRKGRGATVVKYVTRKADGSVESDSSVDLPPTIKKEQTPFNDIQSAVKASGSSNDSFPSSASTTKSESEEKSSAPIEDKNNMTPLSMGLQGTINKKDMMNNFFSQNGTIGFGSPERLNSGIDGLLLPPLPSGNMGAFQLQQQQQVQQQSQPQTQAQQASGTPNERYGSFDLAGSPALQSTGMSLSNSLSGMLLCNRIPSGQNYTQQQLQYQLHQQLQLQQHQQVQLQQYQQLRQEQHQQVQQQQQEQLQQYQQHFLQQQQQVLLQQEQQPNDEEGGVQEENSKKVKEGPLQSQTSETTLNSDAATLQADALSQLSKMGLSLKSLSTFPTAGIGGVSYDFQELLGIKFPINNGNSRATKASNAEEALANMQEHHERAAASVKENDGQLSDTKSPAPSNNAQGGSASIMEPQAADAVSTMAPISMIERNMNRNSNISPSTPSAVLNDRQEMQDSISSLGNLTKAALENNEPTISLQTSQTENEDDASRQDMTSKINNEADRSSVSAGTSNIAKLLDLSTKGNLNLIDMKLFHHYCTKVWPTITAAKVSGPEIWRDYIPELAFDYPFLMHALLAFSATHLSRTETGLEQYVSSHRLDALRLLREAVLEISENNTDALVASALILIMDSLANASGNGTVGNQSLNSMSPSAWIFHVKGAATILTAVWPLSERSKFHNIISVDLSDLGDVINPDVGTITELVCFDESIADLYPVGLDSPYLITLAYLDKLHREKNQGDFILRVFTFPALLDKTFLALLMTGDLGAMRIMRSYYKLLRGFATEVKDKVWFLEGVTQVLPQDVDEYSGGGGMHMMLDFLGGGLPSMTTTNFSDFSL
Procedure: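 Universal 'all 10-mer' protein binding microarrays (Agilent AMADID 015681) probed with GST-tagged S. cerevisiae TFs (full-length or DBD) made by in vitro transcription/translation (PURExpress), about 100-200 nM. Bound TF was detected with fluorescent anti-GST. Each ungapped 8-mer (which stands for itself and its reverse complement) is scored by the PBM enrichment score (E-score), a modified Wilcoxon-Mann-Whitney statistic from -0.5 to +0.5, computed with the Universal PBM Analysis Suite. Scale: above 0.35 generally sequence-specific binding.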

Sequence	PBM E-score
CTACGAAG	0.316
ATAGCGAC	0.17
CCATACTA	-0.101
AAAGGTGG	-0.0797
ATTCGAAC	0.119
CGGCCGTC	-0.0655
ACAGGTAA	-0.0299
ATCTGTAA	-0.0759
CTATTGAC	-0.166
TAGTACCA	-0.148
AACAGATT	-0.0821
AACGATAG	0.404
CTCTATAC	0.397
GCTGTGTA	0.00184
GGTATATA	0.152
AGATCGTG	0.0463
AGTACCGA	-0.0766
AGTACGTA	0.27
AGTACCAG	-0.134
GCGTTCAA	0.173
GCGTTCCC	0.0703
CACGAATA	0.175
AAGTTATT	0.045
CATATACG	0.463
CAACGAGA	0.314

Sequence	PBM E-score
GGAGTCCC	-0.172
CCCGTATA	0.479
GACGATGC	-0.0158
AACGAGTT	0.399
AACGAGGC	0.444
CACGAAAG	-0.0189
GCGTACGC	0.281
AACCGGTT	0.107
CGGGGTCA	0.117
ACCCGTAC	0.354
CGTTACAA	0.0563
GCGTCGAA	-0.0193
TCGCATAA	0.383
CACGAGTG	0.0785
ACGACAGC	0.336
AGCTGTAT	-0.0312
CATGGGGC	-0.34
TCCGAACA	-0.0096
CCCTTATC	-0.205
CCGTATAA	0.483
CGTCGTTA	0.376
GACGTACA	0.305
CCGCACTC	0.195
GCCGTACA	0.4
GGCCATGA	-0.134

Sequence	PBM E-score
CTTTACGC	0.332
CTCTCCTA	0.0887
CCGTTCGC	0.201
AAGAGGAC	-0.242
GCAATCTA	-0.0928
ACCAAACA	0.208
GATGGGAA	-0.0309
AACGTTCC	0.152
ACCCTCTC	-0.197
ATCGTAAC	0.372
GCGAAAAA	0.148
GCTCGCTA	0.196
AACGTCAC	-0.0182
CTAATTCA	-0.0938
CAAAGAAC	-0.0158
CAATCGTG	-0.153
CTACGGAC	-0.0487
ATCGCTTA	0.364
GGTTCAAC	0.0526
ATACGAAC	0.472
CACGTTAA	0.131
AAACGAAC	0.471
CGCGACCA	0.116
TCAACGAA	0.249
CTATGGAG	-0.173

Sequence	PBM E-score
AGTACCGC	0.1
CTGGGTGC	-0.106
CTACAATC	0.0566
GTGTCCTA	-0.0178
GACGAATA	0.0289
CGTCTATA	0.0202
TACGACCA	0.45
CGTTTACC	0.449
CTTCATCC	-0.177
AGCAAGGA	-0.0783
GAAATGTC	-0.0124
CGACCCTC	0.0606
AACGAGTG	0.414
TACGAGTA	0.453
CCCTCGTA	0.465
AAGGTACT	0.00877
AAGGGGGC	0.0404
ACTGCAGG	-0.156
ATTATAAC	-0.061
GAAGTACC	0.114
CGCTACGA	0.421
CGATCGTA	0.437
TCCACTCA	-0.17
ACCGTACC	0.366
TAATGTAA	-0.0142

Sequence	PBM E-score
AGAGGGTG	-0.171
GAGTCGGA	-0.0556
GGCCGTAA	0.255
AGGTATAC	0.339
AGCGACTA	0.154
GACGTAGC	0.0263
ACCCCTGC	-0.412
AACGTACA	0.266
ACCACCTG	-0.0336
GGTTACCA	0.156
ACGACGAG	0.367
AGTTGCGA	0.0264
CGTTGTTA	0.0821
GCCTCGTA	0.473
ATGCGTGC	0.03
TGACGACA	0.0658
AGTACACC	0.0771
CAGTACGA	0.411
ACGTATAC	0.445
GCCTTGAA	-0.189
AAGATACG	0.349
ACTAGAGC	-0.0879
CGAAACGA	0.447
CGTCGTTC	0.464
AGGCCAAG	-0.17

Sequence	PBM E-score
ATGCCAAC	0.0593
TAAATTGA	-0.0257
GTACGCGA	0.347
AGTTAAAG	0.0271
AATAAACA	0.0907
GCGTATAC	0.454
ACCGTTTC	0.244
AAACGGGG	0.398
CGCATTTA	0.0301
AACGGAAA	0.216
CGGGTATC	0.135
CTACGATA	0.31
GTGCTATA	0.128
GGTCCCCA	-0.24
GAACCGTA	0.269
GCGAGCGA	0.226
GACGAGTA	0.104
CGTTTGCC	0.323
AGCAGATG	-0.221
TCAGATGA	-0.197
CGCGTATA	0.451
CCATAGAA	-0.25
GTGTATAA	0.138
TCTCTCCA	-0.118
AGCGTGAA	-0.0302

Sequence	PBM E-score
ACCTGGGA	-0.245
CGTAAAGC	0.403
GGTACAAA	0.0128
GACGACGA	-0.00938
CGCTACGC	0.136
CCGAGGCC	0.102
TCGTATCA	0.463
CGCATAGC	0.265
CAGCCTCA	-0.0411
ATATAATC	-0.158
ACTACCAG	-0.0238
CGTTTAGA	0.466
CAAACCGG	-0.0596
GAAGAAAC	0.0334
ACGTAAAG	0.308
TAGTTGGA	-0.109
TACGAATA	0.415
CTCGTTAC	0.36
ATCCGTAC	0.366
CAAGCGAC	0.169
CGTAGTAG	0.108
TAGTACGA	0.401
CCGCAGCA	-0.267
GGAGTGAC	-0.0854
TAAGAAGA	0.11

Sequence	PBM E-score
TCCGTACA	0.406
ACTTGTCA	-0.235
CGAACGAG	0.427
CATGTACG	0.409
CACGACTA	-0.0651
CATCTGGG	-0.133
GGGTACCA	-0.275
ACGAACAG	0.314
CTTAAAAG	-0.0494
CTGAGCTA	-0.0866
GCTCGTCA	0.0569
GACGACTC	-0.052
GAACGAAC	0.441
TCGTACGA	0.471
CCGACGTA	0.225
AGGGGTCC	-0.168
GTTGCAGA	-0.126
ATCGATTG	0.0896
AGTCTACA	-0.115
GCCTTCGC	-0.106
CGGGCCAA	-0.307
GGTCTGCA	-0.156
CATCGTGA	0.0225
GCCGTTAA	0.292
ATCTGTTC	0.0527

Sequence	PBM E-score
GACGAAGC	0.00181
CACCAATC	-0.249
ACGTAAGA	0.146
AACGTATA	0.443
ACGAGTAT	0.376
GGTTTACA	-0.0166
CAGAACGA	0.399
CCGAACCG	0.0623
CCTGAACC	-0.146
ATGGAGCA	-0.0645
GTACGACA	0.468
CAAACGGA	0.318
AACGTACG	0.386
CCAGAGGA	-0.256
CGATACGC	0.267
AAGTCGTG	-0.0736
ATTGTACG	0.428
ATAAACTG	-0.0103
CTGTACAC	0.152
AACGAAAC	0.37
ACTTACGA	0.382
CCCGTATC	0.339
GCGCTTAA	0.173
CGTTAACA	0.274
CAGACTGA	-0.0971

Sequence	PBM E-score
CTTAGATA	-0.0328
ATTCAAAA	0.0167
ACCGTAGA	0.178
CTACGCTA	-0.04
CTCTCGAA	-0.0265
CGTTAACC	0.348
CCGTACAG	0.418
CACGAGAC	0.0139
TCACGACA	-0.138
ACCGTAGG	-0.135
GCTTCGCA	0.186
GACGAGAC	0.0394
ATACGGGG	0.411
CGAAGTAG	0.00964
GAACGGCA	0.27
TAGGCAAA	-0.108
GGGTACAA	-0.0246
ATGTCGTC	-0.0259
AGGAGGCG	-0.326
CGTTTGGC	0.409
CTTTTATC	0.00372
AGTACGCC	-0.0728
CATTTTTC	0.0327
GCGTTTGA	0.151
GGCTATAC	0.299

Sequence	PBM E-score
AGCGATAT	0.206
ATCATCTA	-0.0847
ATGCGACG	0.306
ATGGTACA	-0.173
AGACGATG	0.0313
AGGTGCTG	-0.387
GACAGTGA	-0.0168
ACCTGGAA	0.0285
ACTCGTAC	0.472
TTGACCAA	-0.179
CCTGTACG	0.436
CATGGATA	-0.0903
GCCTGCCA	-0.317
ACGACGCT	0.361
AAACGAGA	0.469
CTGACGTA	0.164
ATTGTTGG	-0.153
AGCTGCAT	-0.108
ACGAGGGC	0.388
ATGTCTTG	-0.0852
TACGATGA	0.433
AACACAGA	-0.00201
CGTTCCAG	0.391
AGTTCGAA	0.0491
TCACGAGA	0.0145

Sequence	PBM E-score
ACGTACGA	0.431
GGGTTCAA	-0.157
ATTTCGTG	0.0688
ATATCGTC	0.0922
GACGTATA	0.424
GGCTTTTA	-0.157
CAAACGTA	0.259
CAGTCGCC	-0.196
CCCGTACG	0.393
CAGTTTCA	-0.223
ATGGTCTG	-0.129
CTCGTTAA	0.466
TGTACGAA	0.479
AACGACTT	0.305
CACGTACG	0.346
CAGGTCGC	0.0637
AGTTCCAG	-0.188
CTAGCTTC	-0.105
GACGATGA	-0.00259
GTAATGAC	0.109
ATTTAGAA	-0.14
CACATACC	-0.12
AGTGAGAG	-0.279
CGATATCG	0.244
AGGACTTG	-0.287

Sequence	PBM E-score
CCACGATA	-0.0526
CCAAACGC	0.292
CGGAAGCC	-0.0575
ATTACGAG	0.378
GTCTGGAA	-0.122
CTTTTGGA	-0.147
GACTTAAC	0.00959
GAATCGTC	0.052
CAACGGGG	-0.0318
AGTAACCA	-0.164
CTCGCTCC	0.313
ACTATACA	0.11
AATCTGAC	-0.119
CACGTAAG	0.105
AGAAACGG	0.217
ACTGTACT	0.0214
TAATACGA	0.429
GCTCCTAC	0.0461
GGATACCA	-0.0879
CAAGATAG	-0.0974
AAGAGACG	0.102
AGTGAGAC	-0.0557
ACCACCTC	-0.111
AACGTATC	0.142
GAGGTCAA	-0.0747

Sequence	PBM E-score
GCCACATA	-0.153
GTCTCGGA	0.162
ACACTACC	-0.098
ATTTTCCG	0.139
AGTATACA	0.149
ACAAGCCT	-0.166
AGCTCTCA	-0.214
AAAGGGCC	-0.285
AGTTACGA	0.383
AAAATGGC	-0.0658
CGCAGCCC	-0.0774
CCTTTAAG	-0.158
AGAGCATG	-0.17
AGACGACG	0.237
AGGAACGG	0.322
GTGTACTA	0.127
AAATACGA	0.449
GCGTTCCA	0.11
AGGGAACA	-0.22
